Screening results: PubChem, National Center for Advancing Translational Sciences (NCATS)
Most compounds without a hit are left out; they make up all but 19% or so of the library.
HT1080 IDH1KD tx: HT-1080 IDH1 knockdown cell toxicity (counter line). hit rate 2% among 360,000. HT-1080 IDH1 knockdown viability, ATP luminescence, 48 h. AID 686971. Potency, µM (highest dose often 46.1 µM), usual class: cytotoxic
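IDH1KD HT-1080 cells, 750/well, RPMI + 5% FBS; compound pinned after 2 h settling; 48 h, 37 °C; CellTiter-Glo luminescence; % activity normalised to DMSO and no-cell wells; curves fitted, classed by r2 and efficacy.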
IL-1B inflam inh: inhibitors of inflammasome signaling (IL-1 beta secretion) | THP-1 LPS/ATP IL-1B secretion, AlphaLISA, 16 h; stronger effect = lower value | activity change, % at 57.5 µM | hit rate 4.7% among 360,000; in the data active = activity change below about -50%; inconclusive = mostly about -30% to -49%
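Secreted IL-1B measured by AlphaLISA bead assay after 16 h compound exposure of THP-1 cells; compounds (final up to 57.5 uM) added 1 h before LPS (250 ng/mL) and ATP (1.25 mM) stimulation; lower signal means less secretion.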
HT1080NT lethal: kills 2HG-producing HT-1080-NT fibrosarcoma cells | Potency, µM (titrated, usually from 46.1 µM), usual class: cytotoxic | HT-1080-NT fibrosarcoma viability, CellTiter-Glo ATP luminescence, 48 h | hit rate 1.6% among 360,000;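 also: NT is the 2HG producing partner of a matched IDH1 knockdown line; nearly all actives have a fitted effect of over 55% in size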
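Read-out is CellTiter-Glo luminescence after 10 minutes at room temperature, following 48 hours' compound treatment of HT-1080-NT cells (750 cells/well, RPMI, 5% FBS, 37 degrees C).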
TDP1 cell noCPT: qHTS for Inhibitors of human tyrosyl-DNA phosphodiesterase 1 (TDP1): qHTS in cells in absence of CPT; hit rate 15% among 420,000; DT40 Tdp1-/- hTDP1 cells, no CPT, ATP luminescence, 48 h; AID 686978, 2013; Potency, µM (highest dose often 46.2 µM), hits mostly inhibitors; also: nearly all actives have a fitted effect of over 55% in size
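Seeded 400 DT40-hTDP1 cells/well (vehicle DMSO, no 20 nM CPT); pinned compounds; ≥48 hr at 37 °C; CellTiter-Glo luminescence as viability measure.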
DT40 TDP1 CPT: growth inhibition of DT40 Tdp1-/-;hTDP1 cells with camptothecin (screen for TDP1 inhibitors); hit rate 12% among 420,000; chicken DT40 Tdp1-/-;hTDP1 cells + 20 nM CPT, ATP luminescence, 48 h; Potency, µM (highest dose often 46.2 µM), actives largely listed as inhibitors; AID 686979; also: nearly all actives have a fitted effect of over 55% in size
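Cell growth measured by CellTiter-Glo luminescence after a minimum 48 h, 37 C compound exposure with 20 nM CPT in Tdp1-knockout DT40 cells stably expressing hTDP1, seeded 400/well; qHTS titration format.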
Hits are given with their value; - = inactive; ? = inconclusive; . = no result given; [ ] = remark or other dose. Unless noted, calls follow the shape of the dose curve; as a rule, active = well fitted curve in the direction sought with a large enough effect; inconclusive = small, poorly fitted or top-dose-only effect, or another doubt; inactive = no such curve, though single readings can be large; an effect the other way counts as inactive or inconclusive.

SMILES | HT1080 IDH1KD tx | IL-1B inflam inh | HT1080NT lethal | TDP1 cell noCPT | DT40 TDP1 CPT
CS(=O)(=O)N(CC(=O)NCc1ccc(Cl)cc1)C1CCCCC1 | - | - | - | 15µM | 21µM
CCCCN1CCCC[C@H]1C(=O)Nc1c(C)cccc1C | . | . | . | - | -
CC1CC(C)CN(C(=O)Cc2c(C(=O)O)[nH]c3ccc(Cl)cc23)C1 (configuration not stated) | - | - | - | - | -
COC(=O)c1cc(C(=O)Nc2nc3ccccc3[nH]2)cc([N+](=O)[O-])c1 | ? | - | - | 23µM | -
CCOC(=O)N1N=C(c2ccc(OC)cc2)CC1(O)C(F)(F)F (configuration not stated) | - | - | - | - | -
O=C(Cc1ccccc1)Nc1scc(-c2ccccc2)c1C(=O)N1CCOCC1 | - | - | - | ? | ?
Cc1ccc(-c2noc(CCC(=O)NCC3CCN(Cc4cccc(C)c4)CC3)n2)cc1 | ? | -67 | ? | ? | 18µM
COCCNC(=O)CCC1CCN(Cc2ccc(-c3ccccc3)cc2)CC1 | - | - | - | ? | ?
O=C(CSc1n[nH]c(-c2ccccc2Cl)n1)NCc1cccc(C(=O)O)c1 | - | - | - | - | -
CCC(C)(C)c1ccc(OCCCC[n+]2ccc(C)cc2)c(C(C)(C)CC)c1 | ? | -95 | ? | 1.2µM | 2.3µM
Nc1nc(SCC(=O)Nc2cccc(Oc3ccccc3)c2)n[nH]1 | - | - | - | ? | -
Cc1cc(C)c2nc(NNC(=O)c3cc(-c4cccs4)nc4ccccc34)sc2c1 | ? | - | ? | 5.2µM | 4.6µM
CCCCCCOC(=O)c1ccc(N)cc1 | ? | - | ? | - | -
CN1CCC(N(C)S(=O)(=O)c2ccc(NC(=O)COc3cccc(Cl)c3)cc2)CC1 | - | - | - | ? | ?
Cn1nnnc1SCCNCc1cc(Cl)ccc1OCc1ccccc1 | - | - | - | 23µM | 26µM
COc1ccc(C(CCNCc2ccc(OC(C)C)cc2)c2ccccc2OC)cc1 (configuration not stated) | ? | -88.8 | ? | 16.4µM | 23.1µM
CC(C)(C)c1ccc(-n2ncc3c2CCCC3NC(=O)CN2CCCC2=O)cc1 (configuration not stated) | - | - | ? | 16µM | 18µM
Cc1cc(C)n(-c2ccc(C(=O)NCC3Cc4cc(-c5cnccn5)ccc4O3)cc2)n1 (configuration not stated) | . | . | . | - | -[9.04 µM]
COc1ccc(NC(=S)NC(NC(=O)c2cccc(Cl)c2)C(Cl)(Cl)Cl)c([N+](=O)[O-])c1 (configuration not stated) | ? | -60 | ? | ? | ?
Cc1ccc(OCCOCCn2c(-c3ccc(Cl)cc3)nc3ccccc3c2=O)cc1 | . | . | . | - | -
CCc1nc(Nc2ccc(OC)cc2OC)c2oc3ccccc3c2n1 | 14.6µM | - | ? | 20.6µM | 7.31µM
COc1ccccc1-n1cnnc1SC(C)C(=O)Nc1cccc([N+](=O)[O-])c1 (configuration not stated) | - | - | - | ? | ?
CC(C)CNS(=O)(=O)c1ccc(CCC(=O)N2CCC(C(N)=O)CC2)cc1 | - | - | - | - | -
Cn1cc(CN2CCC(N3CCNC(=O)CC3)CC2)c(-c2ccccc2F)n1 | - | - | - | - | -
COc1cccc(-c2ncc3ccccc3c2COC(=O)N(C)C)c1 | - | - | - | 18µM | 18µM
SMILES | HT1080 IDH1KD tx | IL-1B inflam inh | HT1080NT lethal | TDP1 cell noCPT | DT40 TDP1 CPT
Cc1ccc(Cl)c(OCC(=O)OCC(=O)c2ccc[nH]2)c1 | - | - | - | - | ?
CS(=O)(=O)Nc1ccc(OCc2ccccc2)cc1 | - | - | - | - | -
Cc1cc(C)c(S(=O)(=O)N2CCN(C(=O)c3ccc(-n4nc(C)c(Cl)c4C)cc3)CC2)c(C)c1 | - | - | - | 16.4µM | 23.1µM
Cc1ccc(C)c(-c2csc(NC(=O)c3c(C)noc3C)n2)c1 | - | - | - | ? | ?
CCN(CC)S(=O)(=O)c1cccc(-c2nn(-c3ccccc3)cc2/C=C(\C#N)C(=O)NCc2ccco2)c1 | - | - | - | ? | ?
O=C(c1ccc(Cl)s1)N1CCN(c2nc3ccccc3s2)CC1 | - | - | - | 16µM | ?
Cc1cc(-n2c(C)nc3ccccc3c2=O)ccc1NC(=O)c1cccc([N+](=O)[O-])c1 | . | . | . | 12µM | 16µM
O=C(COc1ccccc1)Nc1nc(-c2ccncc2)cs1 | - | - | - | 16µM | 21µM
CCc1ccc(S(=O)(=O)Nc2c(C)nn(C)c2C)cc1 | - | - | - | 11.2µM | 11.2µM
Cc1ccc(S(=O)(=O)c2c(C)nn(C(C)(C)C)c2OC(=O)c2cccs2)cc1 | 26µM | - | 23µM | - | -
Cc1nc(N2CCN(S(=O)(=O)c3ccccc3)CC2)c2c3c(sc2n1)CC(C)CC3 (configuration not stated) | - | - | - | ? | -
CC1OC(CCc2cccc(Cl)c2)Cc2[nH]c(=S)[nH]c(=O)c21 (configuration not stated) | - | - | - | 25.9µM | ?
CCOC(=O)c1cc(-c2ccccc2)sc1NC(=O)C(C)OC(=O)c1ccncc1 (configuration not stated) | - | - | - | 18µM | 23µM
CC(=O)Nc1cc(-c2cccc(C(=O)NCCO)c2)cn2c(-c3ccc(F)c(Cl)c3)cnc12 | - | - | - | 23µM | 29µM
NC(=O)c1c(-c2ccc(Cl)cc2Cl)csc1NC(=O)Cc1ccccc1 | ? | - | ? | 9.2µM | 8.2µM
C[C@@]12C(=O)N(CC3CCCO3)CC(=O)N1[C@H]1c3ccccc3OC[C@@H]1[C@@H]2c1ccccc1 (some centres not stated) | - | - | - | - | -
CC(=O)c1cccc(NC(=O)C(Sc2ncnc3ccccc23)c2ccccc2)c1 (configuration not stated) | - | - | - | ? | ?
Cn1c(C(=O)NCCc2ccccc2)cc2c(=O)n3ccccc3nc21 | . | . | . | ? | -
CC(C)CN(C(=O)COC(=O)CCSc1ccc(F)cc1)c1c(N)n(Cc2ccccc2)c(=O)[nH]c1=O | - | - | - | ? | -
O=C(c1cccc(F)c1)N1CCC2(CC1)CCN(c1ccc(-c3ccccc3)cc1)CC2 | . | . | . | - | -
CCCSc1ncc(Cl)c(C(=O)Nc2ccc(S(=O)(=O)N3CC(C)OC(C)C3)cc2)n1 (configuration not stated) | - | - | - | 16.4µM | ?
N#Cc1cccc(C(=O)C(=O)N2CCN(C(=O)OCc3ccccc3)CC2)c1 | - | - | - | 23.1µM | ?
CCOC(=O)CCCCCC(=O)Nc1ccc2c(c1)C(=O)N([C@@H](C)CO)C[C@H](C)[C@H](CN(C)C(=O)Nc1ccc(F)cc1)OCCCC[C@H](C)O2 | - | - | - | ? | -
CC(=O)c1ccc(N2C(=O)C3C(C2=O)C(C(=O)c2ccc(Cl)cc2)N2CCCC32)cc1 (configuration not stated) | ? | -109 | 16µM | 10µM | 8.2µM
Cc1ccc(OCc2cc(C(=O)N3CCCCCCC3)no2)cc1C | - | - | - | - | -
Cc1cc(C)cc(Nc2ncnc3nc[nH]c23)c1 | - | - | - | - | ?
Cn1c(=O)c2cc(C(=O)NC3CCCCCC3)sc2c2ccccc21 | . | . | . | 18µM | ?
C[C@@H](C1[C@@H](O)CC2C3C=CC4C[C@@H](O)CC[C@]4(C)[C@H]3CC[C@@]21C)[C@@H]1CCCCN1 (some centres not stated) | . | . | . | 1.16µM | 1.64µM
